Screening data as filed in PubChem.
Only some compounds are listed: those with a hit (about 4.8% of all), similar ones and a draw of the others.
hcDAF12 agonist – H. contortus DAF-12 nuclear receptor activators, primary screen, cell-based, luminescence, HEK293, lit1-tk-luc reporter | activation, % at 6.8 µM | hit rate 1.4% among 370,000 | HEK293 hcDAF-12 lit1-tk-luc reporter; 0% DMSO, 100% Δ7-dafachronic acid;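 active = activation above the mean of all tested compounds plus 3 SD, cut at about 5.5% in these data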
DAX1 inh-1 – DAX1 (NR0B1) inhibitors on StAR promoter, primary screen, cell-based, luminescence, SF-1 (NR5A1), full-length DAX-1. HEK293T StAR-luciferase reporter, SF-1/DAX-1 repression relief. inhibition, % at 6.8 µM. hit rate 1.1% among 370,000. AID 652010, 2013;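 active = inhibition above the mean over all tested compounds plus 3 SD, cut at about 3.6% in these data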;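 also: higher inhibition means more luminescence from relief of DAX-1 repression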
hgDAF-12 ag – H. glycines DAF-12 receptor agonists, primary screen, cell-based, luminescence, HEK293, GAL4 fusion, UAS-luciferase; Nuclear hormone receptor DAF-12 (Heterodera glycines), GAL4 fusion; HEK293 GAL4-hgDAF12 UAS-luciferase reporter, agonist luminescence; normalized to butyrate control; activation, % at 6.8 µM; hit rate 1.8% among 370,000; AID 687014, 2013;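 active = activation above a cutoff set at the mean of all screened compounds plus 3 SD, cut at about 10% in these data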
DAX1 inh-2 – DAX1 (NR0B1) inhibitors, primary screen, cell-based, HEK293, Gal4-DAX1, luciferase luminescence; Nuclear receptor subfamily 0 group B member 1 (Homo sapiens), P51843; HEK293 Gal4-DAX1 luciferase reporter; inhibition, % at 6.75 µM; hit rate 0.99% among 340,000;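 active = inhibition above the mean over all tested compounds plus 3 SD, cut at about 4.2% in these data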;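 also: inhibition shows as a rise in luminescence from relieved DAX1 repression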
Target sequence (P51843 207-470 limits assumed): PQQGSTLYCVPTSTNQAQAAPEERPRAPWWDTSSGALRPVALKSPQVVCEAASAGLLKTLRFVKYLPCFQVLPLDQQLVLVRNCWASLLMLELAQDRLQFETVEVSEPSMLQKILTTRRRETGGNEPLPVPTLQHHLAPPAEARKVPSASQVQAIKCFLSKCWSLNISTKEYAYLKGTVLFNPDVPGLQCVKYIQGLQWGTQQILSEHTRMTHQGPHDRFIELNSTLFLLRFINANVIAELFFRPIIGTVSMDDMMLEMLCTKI
ssDAF12 agonist – S. stercoralis DAF-12 nuclear receptor activators, primary screen, cell-based, luminescence, HEK293, GRIP1 co-expression, lit1-tk-luc; Nuclear hormone receptor DAF-12 (Strongyloides stercoralis); HEK293 ssDAF-12/GRIP1 lit1-tk-luc reporter; % of 3 µM dafachronic acid response; activation, % at 6.8 µM; hit rate 1% among 370,000;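 active = activation above the mean over all tested compounds plus 3 SD, cut at about 0.9% in these data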
SMARCA2 activ – SMARCA2 (BRM) function activators, primary screen, cell-based, luminescence, high throughput; MG213 cells, MMTV-luciferase reporter, dexamethasone, overnight; activation, % at 9.1 µM; hit rate 1% among 370,000; AID 652017, 2013; in the data active = activation above about 7.8%
LXR ag – LXR agonists, Gal4 luciferase reporter, confirmation, counter-screen for hcDAF-12 agonist project, cell-based, luminescence, HEK293, H. contortus campaign; HEK293 Gal4-LXR tk-luc reporter, 24 h; normalized: DMSO 0%, positive control 100%; activation, % at 6.8 µM; shares compounds with hcDAF12 agonist; AID 743027, 2013; 3,400 tested, under 10 active;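 active = mean percent activation of the reporter above a cutoff set as the average over tested compounds plus their standard deviation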
hcDAF12 conf – H. contortus DAF-12 receptor agonists, confirmation, cell-based, luminescence, HEK293, lit1-tk-luc, triplicate. shares compounds with hcDAF12 agonist. HEK293 hcDAF-12 lit1-tk-luc reporter; % of Δ7-dafachronic acid response. activation, % at 6.8 µM. hit rate 61% among 3,400. AID 743032, 2013;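 active = mean activation across triplicate tests above the threshold derived from the earlier primary screen, cut at about 5.5% in these data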
Each line names hits and unclear results; the compound was inactive in the other large screens (follow-up assays come after a bar, where shown).

O=C(N/N=C/c1cccc(F)c1)c1c(O)c2ccccc2[nH]c1=O	none
Cc1ccc(N(CC(=O)NC2CCCC2)C(=O)CCC(=O)Nc2nccs2)c(C)c1	none
O=C(C[n+]1ccc(C(=O)N/N=C/c2ccc(OCc3ccccc3)cc2)cc1)c1ccccc1	hcDAF12 agonist 7.5 | LXR ag inactive | hcDAF12 conf inactive
COc1ccc(CNC(=O)CN2C(=O)c3ccccc3C2=O)cc1	none
Cn1cc(/C=N\NC(=O)c2cccs2)c2ccccc21	hcDAF12 agonist 6.8, hgDAF-12 ag 13, DAX1 inh-2 6.1 | LXR ag inactive | hcDAF12 conf inactive
COc1ccccc1OCCNC(=O)c1cc(F)c(F)cc1Cl	hcDAF12 agonist 7.8 | LXR ag inactive | hcDAF12 conf inactive
Cc1ccc(CN(C)C(=O)C2CCN(C(=O)Nc3ccccc3)CC2)o1	none
Cc1ccc(Nc2nc3ccccc3o2)cc1F	hcDAF12 agonist 7.3, DAX1 inh-1 4.0, hgDAF-12 ag 12 | LXR ag inactive | hcDAF12 conf inactive
COc1ccc(C(c2c(C)[nH]n(-c3ccccc3)c2=O)c2c(C)[nH]n(-c3ccccc3)c2=O)cc1OC	hcDAF12 agonist 7.5 | LXR ag inactive | hcDAF12 conf inactive
Cc1c(NC(=O)C(C)OC(=O)CCC2CCCC2)c(=O)n(-c2ccccc2)n1C (stereo not given)	none
CCOC(=O)N1CCC(NC(=O)Cn2cccc2C(=O)c2ccccc2C)CC1	none
O=c1c2cc(Cl)ccc2[nH]c(=S)n1Cc1cccs1	hcDAF12 agonist 6.7 | LXR ag inactive | hcDAF12 conf inactive
O=C1c2ccccc2NC(c2ccc(-c3cccs3)o2)N1O (stereo not given)	hcDAF12 agonist 7.1, hgDAF-12 ag 12, ssDAF12 agonist 1.0 | LXR ag inactive | hcDAF12 conf 6.0
O=C(CSc1nc(-c2ccccc2)c(-c2ccccc2)[nH]1)Nc1ccc2c(c1)OCO2	none
Cc1ccc(N/N=C(\C#N)C(=N)N2CCCCC2)cc1	hcDAF12 agonist 6.9, hgDAF-12 ag 18.9, DAX1 inh-2 7.4, ssDAF12 agonist 1.2 | LXR ag inactive | hcDAF12 conf 10.8
O=C(NCc1ccccc1)c1ccc[n+]([O-])c1	none
COc1ccccc1CC(=O)Nc1ccccc1O	none
C(=N\Nc1nncc2ccccc12)/c1ccccc1	hcDAF12 agonist 7.7 | LXR ag inactive | hcDAF12 conf 13.6
Cc1ccc(-n2ncc3c(=O)n(CC(=O)N(C)C)cnc32)cc1C	none
CC1Cn2c(nnc2-c2ccc(F)cc2)S1 (stereo not given)	hcDAF12 agonist 6.9, ssDAF12 agonist 1.0 | LXR ag inactive | hcDAF12 conf inactive
O=C(CN1C(=O)NC2(CCCCC2)C1=O)Nc1ccc(N2CCOCC2)cc1	none
Cc1ccc(C(=O)Nc2ncc(Cc3ccccc3)s2)o1	hcDAF12 agonist 11.9, DAX1 inh-1 3.8 | LXR ag inactive | hcDAF12 conf 8.4
Cc1ccc(-n2c3c(cc(C(=O)NC4CCSC4=O)c2=O)C(=O)CC(C)(C)C3)cc1 (stereo not given)	hcDAF12 agonist 6.9 | LXR ag inactive | hcDAF12 conf inactive
Cc1csc(NC(=O)CSc2sc3c(O)cc(=O)[nH]c3c2C#N)n1	hcDAF12 agonist 6.6 | LXR ag inactive | hcDAF12 conf inactive
Cc1ccc2c(c1)sc(=NC(=O)C1CC1)n2C	hcDAF12 agonist 8.7, hgDAF-12 ag 13.0, ssDAF12 agonist 1.7 | LXR ag inactive | hcDAF12 conf 14.1
Cc1c(C(=O)NC2CCN(Cc3ccccc3)C2)oc2c(Cl)cccc12 (stereo not given)	hcDAF12 agonist 7.0 | LXR ag inactive | hcDAF12 conf inactive
COc1ccc(NC(=O)/C=C/c2ccccc2)cn1	hcDAF12 agonist 8.5, hgDAF-12 ag 11.9 | LXR ag inactive | hcDAF12 conf 6.5
CCOc1ccccc1N1CCN(CC(=O)Nc2ncc(C)s2)CC1	none
Oc1c(Cl)cc(Cl)cc1C=Nc1cc(C(F)(F)F)ccc1N1CCc2ccccc2C1	hcDAF12 agonist 21, hgDAF-12 ag 20, ssDAF12 agonist 3.2 | LXR ag inactive | hcDAF12 conf 16
COc1nc(NCCN2CCOCC2)nc(Nc2ccccc2)n1	none
CCCCn1c(N)c(N(CCC(C)C)C(=O)C2CC(=O)N(c3ccccc3OCC)C2)c(=O)[nH]c1=O (stereo not given)	none
CCc1ccc2oc(-c3cc(N)ccc3Cl)nc2c1	hcDAF12 agonist 14, ssDAF12 agonist 1.3 | LXR ag inactive | hcDAF12 conf 9.8
COc1cccc(-n2c(SCC(=O)N3CCCCC3)nc3c([nH]c4ccccc43)c2=O)c1	hcDAF12 agonist 7.0 | LXR ag inactive | hcDAF12 conf inactive
C(=N\n1c2ccccc2c2ccccc21)/c1ccccc1	hcDAF12 agonist 10.4 | LXR ag inactive | hcDAF12 conf 5.9
COCc1cc(CNC(=O)C2CCC(=O)N(Cc3ccccc3F)C2)[nH]n1 (stereo not given)	none
CNc1cc([N+](=O)[O-])ccc1N/C=C/C(=O)c1cccs1	hcDAF12 agonist 8.9 | LXR ag inactive | hcDAF12 conf inactive
CC(C)(C)c1ccc(C2(C)NC(=O)NC2=O)cc1 (stereo not given)	hcDAF12 agonist 8.7 | LXR ag inactive | hcDAF12 conf inactive
COc1ccc(/C(N)=N/OC(=O)Cc2cccs2)cc1OC	hcDAF12 agonist 14 | LXR ag inactive | hcDAF12 conf inactive
COc1ccccc1C1CC(c2cccs2)=NN1C(=O)CCC(=O)O (stereo not given)	hcDAF12 agonist 7.0 | LXR ag inactive | hcDAF12 conf inactive
Cc1sc(NC(=O)c2cccs2)c(C(N)=O)c1C	hcDAF12 agonist 8.5 | LXR ag inactive | hcDAF12 conf 6.2
O=S1(=O)c2c(cccc2N2CC[C@H](O)C2)O[C@H]2CCN1C2	none (no result: DAX1 inh-2)
CCOC(=O)C(Cc1ccnnc1)=NO	none
